Data: PubChem BioAssay
Activity calls are given as the source filed them. Unless noted, how the calls were made is not given here.

Legend:
[1] = system: XIP peptide (Xip251-270) binding; experiment: XIP fragment 251-270 binding compounds – biochemical, small-molecule microarray, fluorescence 635/667 nm, 0.1 µg/mL protein, primary screen (AID 1182); details: fluorescent protein binding, 635 nm, higher = more signal, called active from +8 up or from −8 down
XIP peptide (Xip251-270) = experiment: compounds binding XIP fragment 251-270 – biochemical, small-molecule microarray, fluorescence 635/667 nm, 0.5 µg/mL protein, primary screen (AID 1183); details: fluorescence 635 nm, higher = more signal
[2] = blood-stage malaria parasite viability loss – strain 3D7, DAPI fluorescence, 100 nL, primary screen (AID 1184);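 further: parasites grown inside human red blood cells in medium with human serum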; details: P. falciparum 3D7 growth, 3 d, higher = more signal
[3] = molecular target: Homeobox protein Hox-A13 (Mus musculus) (UniProt Q62424); experiment: disruptors of Hoxa13 oligonucleotide interaction – biochemical, fluorescence polarization, labeled oligonucleotide, primary screen (AID 1185); details: Hoxa13:DNA binding, 15 min, higher = more signal, called active from +8 up or from −8 down
Homeobox protein Hox-A13 (Mus musculus), sequence (Q62424 whole entry, looked up): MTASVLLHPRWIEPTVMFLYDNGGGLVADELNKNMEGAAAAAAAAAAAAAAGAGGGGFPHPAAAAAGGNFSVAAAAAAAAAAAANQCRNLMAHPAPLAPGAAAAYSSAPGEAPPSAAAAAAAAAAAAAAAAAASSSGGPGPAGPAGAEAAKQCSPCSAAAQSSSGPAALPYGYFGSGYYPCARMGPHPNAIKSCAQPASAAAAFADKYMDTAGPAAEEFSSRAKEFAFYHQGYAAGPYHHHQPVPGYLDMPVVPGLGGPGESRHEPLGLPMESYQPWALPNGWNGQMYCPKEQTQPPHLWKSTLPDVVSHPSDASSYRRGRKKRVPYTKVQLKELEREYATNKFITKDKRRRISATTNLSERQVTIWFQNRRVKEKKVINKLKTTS

[4] = blockers of DNA damage checkpoint Chk1 activation – imaging, HeLa, hydroxyurea, phospho-Chk1 antibody, percent positive cells, primary screen (AID 1186); details: hydroxyurea-induced phospho-Chk1 immunofluorescence imaging, higher = more signal
[5] = blockers of DNA damage checkpoint Chk1 activation – imaging, HeLa, hydroxyurea, phospho-Chk1 nuclear intensity, primary screen (AID 1187); details: hydroxyurea-induced phospho-Chk1 immunofluorescence imaging, higher = more signal

O=C1O[C@@H](c2ccccc2)[C@@H](c2ccccc2)N2[C@@H](c3ccccc3OCCO)[C@]3(C(=O)Nc4ccc(C#CC5=CCCCC5)cc43)[C@@H](C(=O)N3CCCCCCC3)[C@H]12
composite z-score [1]: 5.92 (inactive)
composite z-score (XIP peptide (Xip251-270)): 0.797
z-score [2]: -2
z-score [3]: -13.8 (active)
z-score [4]: -0.0478 (inactive)
z-score [5]: -0.372 (inactive)

O=C(c1ccccc1)N1C(=O)[C@@]2(Cc3ccccc31)N=C(c1ccc(OCCCO)cc1)O[C@H]2c1ccccc1
composite z-score [1]: 1.68 (inactive)
composite z-score (XIP peptide (Xip251-270)): 0.841
z-score [2]: -2.09
z-score [3]: -5.9 (inactive)
z-score [4]: 0.0794 (inactive)
z-score [5]: 0.255 (inactive)

CC(=O)n1cc(C(O)C2C=CC3C(=O)N(c4ccccc4)C(=O)C3N2Nc2ccc([N+](=O)[O-])cc2)c2ccccc21 (stereo unspecified)
composite z-score [1]: 1.15 (inactive)
composite z-score (XIP peptide (Xip251-270)): 0.87
z-score [2]: -0.306
z-score [3]: -4.3 (inactive)
z-score [4]: 0.541 (inactive)
z-score [5]: -0.219 (inactive)

C=CCOC(=O)[C@H]1[C@@H]2C(=O)O[C@@H](c3ccccc3)[C@@H](c3ccccc3)N2[C@@H](c2ccc(OCCOC(=O)[C@H]3C[C@H]4C(=O)N[C@@H](CCCC[N+](C)(C)C)C(=O)N4[C@H]3c3ccc(O)cc3)cc2)[C@]12C(=O)Nc1ccc(I)cc12
composite z-score [1]: 1.7 (inactive)
composite z-score (XIP peptide (Xip251-270)): 0.848
z-score [2]: 0.615
z-score [3]: -2.52 (inactive)
z-score [4]: -0.324 (inactive)
z-score [5]: -0.62 (inactive)

CCCC[C@@H]1C[C@H]1[C@@H](NC(=O)c1ccco1)c1ccc(-c2ccccc2)cc1
composite z-score [1]: -0.781 (inactive)
composite z-score (XIP peptide (Xip251-270)): -0.321
z-score [2]: -0.937
z-score [3]: 0.141 (inactive)
z-score [4]: 0.353 (inactive)
z-score [5]: 0.0955 (inactive)

COc1ccc(C(=O)Nc2ccc(CN3C(=O)[C@]4(O[C@H](CCO)[C@@H]([Si](C)(C)c5ccc(OC)cc5)[C@@H]4C)c4ccccc43)cc2)cc1
composite z-score [1]: 2.8 (inactive)
composite z-score (XIP peptide (Xip251-270)): 0.618
z-score [2]: -2.82
z-score [3]: -0.677 (inactive)
z-score [4]: -0.02 (inactive)
z-score [5]: 0.458 (inactive)

C=C(CCCC)/C(=C/C[C@@H](OC(=O)c1ccncc1)c1ccc(OCCO)cc1)c1cc(C(=O)OC)ccc1OC
composite z-score [1]: 0.35 (inactive)
composite z-score (XIP peptide (Xip251-270)): 0.565
z-score [2]: -2.8
z-score [3]: -3.62 (inactive)
z-score [4]: -0.377 (inactive)
z-score [5]: 0.106 (inactive)

CC#CC(=O)Oc1ccccc1C=CC(=O)OCC
composite z-score [1]: 0.0524 (inactive)
composite z-score (XIP peptide (Xip251-270)): 0.106
z-score [2]: -0.418
z-score [3]: -2.38 (inactive)
z-score [4]: 0.367 (inactive)
z-score [5]: 0.195 (inactive)

C=CCNC(=O)[C@H]1[C@@H]2C(=O)O[C@@H](c3ccccc3)[C@@H](c3ccccc3)N2[C@@H](c2ccccc2OCCO)[C@]12C(=O)Nc1ccc(C#CCC(C(=O)OC)C(=O)OC)cc12
composite z-score [1]: 0.924 (inactive)
composite z-score (XIP peptide (Xip251-270)): 0.737
z-score [2]: -2.25
z-score [3]: -2.6 (inactive)
z-score [4]: -0.0106 (inactive)
z-score [5]: 0.259 (inactive)

COCCOC(=O)N1C(=O)[C@@]2(c3cc(C#Cc4ccc(OC)cc4)ccc31)[C@H](c1ccc(OCCO)cc1)N1[C@H](c3ccccc3)[C@H](c3ccccc3)OC(=O)[C@H]1[C@@H]2C(=O)N1CCN(c2ncccn2)CC1
composite z-score [1]: 0.0039 (inactive)
composite z-score (XIP peptide (Xip251-270)): 0.695
z-score [2]: -1.84
z-score [3]: 0.99 (inactive)
z-score [4]: 0.13 (inactive)
z-score [5]: 0.436 (inactive)

NC(=O)NCC#Cc1ccc2c(c1)[C@]1(C(=O)N2)[C@H](c2ccccc2OCCO)N2[C@H](c3ccccc3)[C@H](c3ccccc3)OC(=O)[C@H]2[C@@H]1C(=O)Nc1nc2ccccc2s1
composite z-score [1]: 0.213 (inactive)
composite z-score (XIP peptide (Xip251-270)): 0.324
z-score [2]: -1.89
z-score [3]: 1.61 (inactive)
z-score [4]: 0.164 (inactive)
z-score [5]: 0.212 (inactive)

CC(C)CNC(=O)[C@@]1(Cc2ccccc2I)c2ccccc2C(=O)N(C2CCCCC2)[C@H]1c1ccc(CO)cc1
composite z-score [1]: 2.15 (inactive)
composite z-score (XIP peptide (Xip251-270)): 0.696
z-score [2]: -1.15
z-score [3]: -3.77 (inactive)
z-score [4]: 0.145 (inactive)
z-score [5]: -0.0021 (inactive)

CC1CC/C=C\[C@H]2OC34C=CCN(C(C)(C)C)C(=O)[C@H]3N(C(C)CO)C(=O)[C@@H]4C2C(=O)O1 (stereo partly specified)
composite z-score [1]: -0.323 (inactive)
composite z-score (XIP peptide (Xip251-270)): -1.08
z-score [2]: 0.0549
z-score [3]: -5.51 (inactive)
z-score [4]: 0.714 (inactive)
z-score [5]: -0.0558 (inactive)

CN1C(=O)C2C=CC(C(O)c3ccco3)N(Nc3ccccc3)C2C1=O (stereo unspecified)
composite z-score [1]: -0.225 (inactive)
composite z-score (XIP peptide (Xip251-270)): 0.343
z-score [2]: -0.142
z-score [3]: -3.54 (inactive)
z-score [4]: -0.221 (inactive)
z-score [5]: -0.752 (inactive)

Cc1ccc(S[C@]2(C(=O)O)CC(=O)N(C(C)C)[C@@H]2c2ccc(CO)cc2I)cc1
composite z-score [1]: 0.534 (inactive)
composite z-score (XIP peptide (Xip251-270)): 0.837
z-score [2]: 0.14
z-score [3]: -3.85 (inactive)
z-score [4]: -0.366 (inactive)
z-score [5]: 0.0562 (inactive)

CC[C@@H]1C=C(C(=O)O)[C@H](c2ccc(Br)cc2)N1S(=O)(=O)c1ccc(C)cc1
composite z-score [1]: 0.693 (inactive)
composite z-score (XIP peptide (Xip251-270)): 0.159
z-score [2]: -0.737
z-score [3]: -3.11 (inactive)
z-score [4]: -0.0321 (inactive)
z-score [5]: 0.0367 (inactive)
